A selection: hits, their analogues and other compounds. The true share with any hit is near 7.4%.
FLuc modulator = counter-screen for miR-21 project: firefly luciferase inhibitors or activators; P08659; purified FLuc, Km substrates, luminescence inhibition; Potency, µM (highest dose often 57.5 µM), inactives show at the top dose activity change, negative = inhibition, most hits filed as inhibitors; 360,000 compounds, 6.9% hits; AID 588342;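 further: plate controls were vehicle for no effect and reference inhibitor for full effect; nearly all actives have a fitted effect of over 55% in size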
Target sequence (P08659 whole entry, looked up): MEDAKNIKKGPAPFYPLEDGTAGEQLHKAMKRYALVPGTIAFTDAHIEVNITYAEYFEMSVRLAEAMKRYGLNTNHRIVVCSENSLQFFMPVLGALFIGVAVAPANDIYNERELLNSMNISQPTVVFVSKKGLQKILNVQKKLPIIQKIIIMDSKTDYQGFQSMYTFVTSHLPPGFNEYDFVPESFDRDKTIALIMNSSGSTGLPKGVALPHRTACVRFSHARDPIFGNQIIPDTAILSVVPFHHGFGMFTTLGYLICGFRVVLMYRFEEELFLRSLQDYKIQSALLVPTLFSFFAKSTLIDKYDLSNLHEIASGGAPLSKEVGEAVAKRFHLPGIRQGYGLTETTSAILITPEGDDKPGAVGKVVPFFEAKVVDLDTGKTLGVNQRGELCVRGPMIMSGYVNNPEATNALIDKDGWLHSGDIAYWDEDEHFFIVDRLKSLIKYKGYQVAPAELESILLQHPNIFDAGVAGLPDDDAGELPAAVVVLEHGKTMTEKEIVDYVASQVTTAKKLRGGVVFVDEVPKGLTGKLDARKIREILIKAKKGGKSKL
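Purified P. pyralis luciferase, 10 nM final, with Km-level 10 uM D-luciferin and 10 uM ATP in 50 mM Tris acetate pH 7.5, 10 mM Mg acetate, 0.01% Tween-20, 0.05% BSA; 6-point qHTS titration about 60 µM downward; luminescence read.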
ELG1 genotoxic = induces genotoxicity in HEK293T cells with luciferase-tagged ELG1; HEK293T ELG1-luciferase reporter, luminescence, 16 h; Potency, µM (top dose mostly 46 µM), for inactives: at the top dose activity change, positive = activation, usual class: activators; 330,000 compounds, 1.3% hits; AID 504466; further: % of control where 0% means no effect; nearly all actives have a fitted effect of over 60% in size
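Genotoxic stress is detected as increased luminescence from luciferase-tagged ELG1 in HEK293T cells, measured with ONE-Glo after a 16 hr treatment at 37 °C.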
NPC1 promoter act = activators of NPC1 promoter; Huh7 NPC1 promoter luciferase reporter, 24 h; Potency, µM (series often up to 9.22 µM), without a hit: at the top dose activation, hits mostly activators; 320,000 compounds, 2.4% hits; further: % of control where 0% means no effect; nearly all actives have a fitted effect of over 60% in size
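NPC1 promoter–luciferase Huh7 cells; 24 h compound; luminescence.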
Luc counter = blocks Kinase-Glo luciferase, a counter-screen artifact; AID 1379; Q27757; 200,000 compounds, 0.28% hits; Potency, µM (titrated, usually from 38.3 µM), for the others: at the highest dose activity change, negative = inhibition, hits mostly inhibitors; Kinase-Glo luciferase, ATP luminescence, 8 min; further: on the % scale 0 is the no-effect control and ±100 the full control effect; nearly all actives have a fitted effect of over 60% in size
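Substrate mix (final 50 mM imidazole pH 7.2, 50 mM KCl, 7 mM MgCl2, 10 uM ATP, 0.01% Tween 20, 0.05% BSA) plus pin-tool compound, then Kinase-Glo detection mix; 8 min ambient, luminescence read.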
Rab9 promoter act = Rab9 promoter activation. Huh7 Rab9 promoter-luciferase reporter, luminescence, 24 h. Potency, µM (series often up to 9.22 µM), without a hit: at the highest dose activation, negative = inhibition, most hits filed as activators. 320,000 compounds, 2.8% hits; further: % of control where 0% means no effect; nearly all actives have a fitted effect of over 60% in size
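Huh7 cells stably carrying Rab9 promoter–luciferase reporter, plated 1500 cells/well, compound added after 2 h and incubated 24 h at 37 °C; luciferase luminescence then read after 10 min with detection reagent.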
SMN2 splice up = increases expression of the SMN2 splice variant. 210,000 compounds, 2.8% hits. Potency, µM (titrated, usually from 46.1 µM), for the others: at the highest dose activity change, positive = activation, hits mostly activators. HEK293 SMN2-luciferase splicing reporter, luminescence, 30-36 h; further: % of control where 0% means no effect; nearly all actives have a fitted effect of over 55% in size
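HEK293 cells carry an SMN2 […]–luciferase reporter in which exon 7 inclusion puts luciferase in frame. Cells were plated 10-12 h before compound addition, then incubated 30-36 h at 37C. ONE-Glo luminescence was read; sodium butyrate at 4.5 mM final served as control.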
The depositor's hits bear a star; [ ] = another dose, or the depositor's remark. The call rests on the fitted dose curve; in most records, active means well fitted curve in the direction sought with a large enough effect; inconclusive means small, poorly fitted or top-dose-only effect, or another doubt; inactive means no such curve, though single readings can be large; an effect the other way counts as inactive or inconclusive. Potency means the concentration at half of the fitted maximal effect.

`O=C1/C(=C/c2ccc(N3CCCC3)cc2)NC(=S)N1C1CC1` gave FLuc modulator 12µM*, ELG1 genotoxic -2.5%, NPC1 promoter act 4.3%, Luc counter -5.9%, Rab9 promoter act inconclusive and SMN2 splice up -11.7%.
Screening Cc1ccc(-c2nc3ccccc3s2)cc1NC(=S)NC(=O)c1cccc2ccccc12 returned FLuc modulator 10.7µM*, ELG1 genotoxic inconclusive, NPC1 promoter act -2.3%, Luc counter 1.5%, Rab9 promoter act 1.3% and SMN2 splice up inconclusive.
COc1ccccc1N1CCN(/N=C/c2ccc(O)c(O)c2)CC1 was read as FLuc modulator inconclusive, ELG1 genotoxic inconclusive, NPC1 promoter act -28.4%, Luc counter -0.8%, Rab9 promoter act -20.6% and SMN2 splice up inconclusive.
COc1ccc(C(=O)Oc2cccc(/C=N/NC(N)=S)c2)cc1 was read as FLuc modulator 12µM*, ELG1 genotoxic 3.9%, NPC1 promoter act 20.3%, Luc counter -8.0%, Rab9 promoter act 12.3% and SMN2 splice up inconclusive.
COc1ccc(OCC(=O)N2CCN(C(=O)c3cccc(OC)c3)CC2)cc1 was read as FLuc modulator inconclusive and SMN2 splice up -14.5%.
Screening NNc1nc2ccc(F)cc2s1 returned FLuc modulator 19µM*, ELG1 genotoxic inconclusive, NPC1 promoter act 15.1%, Luc counter -2.9%, Rab9 promoter act 22.1% and SMN2 splice up 21.4%.
For CCn1c(SCC(=O)Nc2cc(Cl)ccc2OC)nnc1C1CC1 the results were FLuc modulator 2.4%, ELG1 genotoxic -0.2%, NPC1 promoter act -3.1% and Rab9 promoter act -4.4%.
Screening COC(=O)c1ccc(C#Cc2ccccc2)o1 returned FLuc modulator 16.9µM*, ELG1 genotoxic 13.9%, NPC1 promoter act 19.0% and Rab9 promoter act 17.4%.
`Cc1oc2ncnc(N3CCOCC3)c2c1C(=O)NCc1ccccc1` gave FLuc modulator -1.2%.
N#Cc1cc2cc3c(cc2nc1SCC(=O)N1CCCC1)OCCO3 was read as FLuc modulator 2.9%, ELG1 genotoxic 2.5%, NPC1 promoter act inconclusive and Rab9 promoter act inconclusive.
Screening Cc1c(Br)cnn1C(C)C(=O)N1CCN(c2ccc(F)cc2)CC1 (stereo not given) returned FLuc modulator -3.8%, ELG1 genotoxic -7.8%, NPC1 promoter act -0.9% and Rab9 promoter act 4.4%.
For Cc1ccc(NC(=O)CN2C(=O)S/C(=C\c3ccc(-c4cccc(C(=O)O)c4C)o3)C2=O)cc1 the results were FLuc modulator inconclusive, ELG1 genotoxic 2.4%, NPC1 promoter act -0.4%, Luc counter 15.8%, Rab9 promoter act 3.6% and SMN2 splice up 12.8%.
COC(=O)[C@@H](C)NC(=O)c1ccc2oc(CCc3ccccc3)nc2c1 was read as FLuc modulator 21.3µM*, ELG1 genotoxic inconclusive, NPC1 promoter act 3.98µM* and Rab9 promoter act 2.51µM*.
For O=C(N/N=C/c1ccc(OC(=O)c2ccc3c(c2)OCO3)cc1)c1cncc(Br)c1 the results were FLuc modulator 1.6%, ELG1 genotoxic 4.5%, NPC1 promoter act 22.9%, Luc counter -0.3%, Rab9 promoter act 13.3% and SMN2 splice up 5.2%.
CC(=O)CSc1nc2c(c(=O)[nH]c(=O)n2C)n1Cc1cccc(Br)c1 was read as FLuc modulator 1.2%, ELG1 genotoxic 20.6µM*, NPC1 promoter act -1.5% and Rab9 promoter act -0.1%.
`COc1cc2c(cc1NC(=O)C(C)OC(=O)C1CC(=O)N(Cc3ccco3)C1)oc1ccccc12` (stereo not given) gave FLuc modulator inconclusive, ELG1 genotoxic 20.6µM*, NPC1 promoter act inconclusive, Luc counter 2.1%, Rab9 promoter act inconclusive and SMN2 splice up 23.5%.
Screening N#Cc1cc2c(nc1SCC(=O)Nc1sc3c(c1C#N)CCC3)CCCCCC2 returned FLuc modulator -1.3%, ELG1 genotoxic -0.3%, NPC1 promoter act 0.7%, Luc counter -0.5%, Rab9 promoter act 3.2% and SMN2 splice up -25.7%.
Screening O=C(CSc1nc2cc(Cl)ccc2o1)NCCc1ccccc1 returned FLuc modulator 3.3%, ELG1 genotoxic -0.2%, NPC1 promoter act 1.3% and Rab9 promoter act -5.8%.
Screening O=C(Nc1nc2ccccc2[nH]1)c1ccc(F)c(S(=O)(=O)N2CCOCC2)c1 returned FLuc modulator 16.9µM*, ELG1 genotoxic 13.7%, NPC1 promoter act inconclusive, Luc counter -1.6%, Rab9 promoter act inconclusive and SMN2 splice up inconclusive.
`Cc1ccc(C(=O)NCCc2c[nH]c3ccccc23)s1` gave FLuc modulator 12µM*, ELG1 genotoxic inconclusive, NPC1 promoter act 3.55µM* and Rab9 promoter act 3.16µM*.
Screening CCOc1ccc(-c2nc(Cn3c(=O)cc(-c4ccccc4)c4c(C)nn(C)c43)c(C)o2)cc1 returned FLuc modulator -4.3%.
Screening CCC/C=C(\CCC)C(NS(=O)(=O)c1ccccc1)c1ccc(C(F)(F)F)cc1 (stereo not given) returned Luc counter -6.3% and SMN2 splice up -17.5%.
Screening Cc1cccc(C(=O)N/N=C/c2ccc3c(c2)OCO3)n1 returned FLuc modulator inconclusive, ELG1 genotoxic 6.3%, NPC1 promoter act 7.1%, Luc counter -7.7%, Rab9 promoter act 6.8% and SMN2 splice up -0.7%.
Screening O=C(/C=C/c1ccccc1)C1=C(O)C(=O)N(CCO)C1c1ccc2c(c1)OCO2 (stereo not given) returned FLuc modulator 1.3%, ELG1 genotoxic 1.4%, NPC1 promoter act -0.2%, Luc counter 0.8% and Rab9 promoter act -2.5%.
COc1ccccc1C(=O)Nc1ccc(NC(=O)c2ccco2)cn1 was read as FLuc modulator 6.01µM*, ELG1 genotoxic inconclusive, NPC1 promoter act inconclusive and Rab9 promoter act inconclusive.
`Cc1ccc(C)c(OCC(=O)Nc2cccc(S(=O)(=O)NC3=NCCCCC3)c2)c1` gave FLuc modulator -1.3%, ELG1 genotoxic -13.6%, NPC1 promoter act -0.8% and Rab9 promoter act 2.3%.
`O=C(CSc1nc2cc(Cl)ccc2o1)c1cccs1` gave FLuc modulator 19µM*, ELG1 genotoxic inconclusive, NPC1 promoter act 9.0%, Luc counter -4.7%, Rab9 promoter act 12.4% and SMN2 splice up 2.6%.
`CC(C)(C)c1ccc(-c2csc(NNC3=NCCCCC3)n2)cc1` gave FLuc modulator 15.1µM*, ELG1 genotoxic inconclusive, NPC1 promoter act 2.1%, Luc counter -4.2%, Rab9 promoter act -0.8% and SMN2 splice up -14.8%.
CCS(=O)(=O)N1CCC(NC(=O)C(Cc2ccc(OC)c(OC)c2)NC(C)=O)CC1 (stereo not given) was read as FLuc modulator -2.7%, ELG1 genotoxic -2.4%, NPC1 promoter act 6.1% and Rab9 promoter act 0.5%.
O=C(O)c1cc(-c2ccc3c(c2)OCO3)nc2ccc(Cl)cc12 was read as FLuc modulator 2.39µM*, ELG1 genotoxic 28.8%, NPC1 promoter act 0.4% and Rab9 promoter act 29.4%.
`CCCn1c(C)cc(C(=O)COC(=O)c2ccc[nH]c2=O)c1C` gave FLuc modulator 2.69µM*, ELG1 genotoxic inconclusive, NPC1 promoter act inconclusive, Luc counter inconclusive and Rab9 promoter act 1.26µM*.

Screens (PubChem BioAssay)
